# About 13,000 (27%) of roughly 48,000 compounds showed an effect of 50% or more. The list shows a part of the results.
# System: Wolbachia pipientis
# Assay: Anti-Wolbachia Cell-Based Screen
# Assay type: functional
# Design: scale not given: in the data most compounds retested in dose-response had high values
# Conditions: 5 µM
row,SMILES,Percent Effect
1,O=C(NCc1ccoc1)Nc1ccc(CN2CCOC2=O)cc1,-1.544%
2,CC1(C)CNC(=O)c2nc(C3CCN(C(=O)C4CC4)CC3)[nH]c2C1,-1.461%
3,Cc1nc(C)n(CC2CCCN(CCC(=O)NC3CCCCC3)C2)n1 (centres undefined),153.2%
4,Cc1csc(CN2C[C@@H]3CN(CC4CCOCC4)CCO[C@@H]3C2)n1,-2.484%
5,CS(=O)(=O)N1C[C@@H]2CC[C@H](C1)N(C(=O)CCc1n[nH]c3c1CCCC3)C2,-4.237%
6,CC(NC(=O)NCCNc1cnccn1)c1cccs1 (centres undefined),5.831%
7,CC(OCc1ccccc1)C(=O)NCc1ccc(N(C)C)cc1 (centres undefined),130.9%
8,O=C(O)C[C@@H]1CCN(C(=O)C2CCCC2)C[C@@H]1CCN1CCCCC1,3.998%
9,C[C@@H]1C[C@H]2CN(C(=O)c3cccc4c3OCCO4)C[C@H]2O1,-11.28%
10,CN(Cc1noc2c1CCCC2)C(=O)CN1C(=O)CSc2ccccc21,0.5887%
11,CN(C)CCNc1ccc(-c2nc(-c3ccccc3F)no2)cn1,-20.15%
12,CC(=O)N(Cc1ncc(C)o1)C1CCN(Cc2noc(C)n2)C1 (centres undefined),3.628%
13,CCOc1ccc(CC(=O)N2C[C@H](C3CC3)[C@@H](N)C2)cc1,13.07%
14,O[C@H]1CN(Cc2ccnc(N3CCCC3)n2)CC[C@@]12CCCO2,120.1%
15,O=C(c1ccnc(-n2ccnc2)c1)N1CCCC(n2cccn2)C1 (centres undefined),103.2%
16,CCc1n[nH]c(C2CN(C(=O)Cn3ccccc3=O)CCO2)n1 (centres undefined),10.71%
17,COCCN(C)[C@@H]1c2ccccc2C2(CCNCC2)[C@H]1O,2.267%
18,O=C(CCC1CCCO1)NCCN1CCCCC1 (centres undefined),-10.6%
19,CS(=O)(=O)N[C@H]1CN(C(=O)CCc2ccco2)C[C@@H]1C1CC1,-12.24%
20,Cc1nc(C(=O)N2CCCC(c3cccc(-n4ccnc4)n3)C2)co1 (centres undefined),-10.62%
21,Cc1cc(C(=O)NC2(c3cccc(F)c3)CCOCC2)no1,-27.95%
22,COCCn1ccc(NCc2cc3cc(F)ccc3o2)n1,97.47%
23,Nc1nccnc1CC1CCCN(Cc2ccnc3ccccc23)C1 (centres undefined),254.5%
24,Cc1noc(C)c1CCC(=O)Nc1ccn(C)n1,102.9%
25,Cc1nccn1CCC1CCN(C(=O)C2CC3(CCNCC3)CN2)CC1 (centres undefined),104.8%

row,SMILES,Percent Effect
1,O=C(O)CCCC(=O)N1CCC(c2noc3cc(F)ccc23)CC1,110.7%
2,CCOc1ccccc1OCCN(C)Cc1ncnn1CC,-5.335%
3,CN(Cc1cc2n(n1)CCNC2)Cc1cc(-c2ccccn2)no1,-13.42%
4,Cc1ccc(-c2noc([C@@H]3C[C@H](NC(=O)CC(C)(C)C)CN3C)n2)cc1,-9.06%
5,COCC(=O)N1CCOC(c2ccc(N(C)C)cn2)C1 (centres undefined),108.5%
6,COc1ncccc1CNCc1c(C(C)C)nn(C)c1OC,1.463%
7,CCCc1cc(=O)n(CC(N)=O)c(-n2nc(C)cc2C)n1,12.11%
8,Cc1noc(C)c1CNC(=O)NCCOc1ccc(F)cc1F,-6.419%
9,Cc1cc(CSCc2ccccn2)on1,-5.175%
10,Cn1cnnc1C1CCCN(C(=O)NCc2cc[nH]n2)C1 (centres undefined),-3.292%
11,CC(O)c1cccc(N2CCC3(CCC(=O)N(C4CCCC4)C3)CC2)n1 (centres undefined),47.1%
12,c1nc2c(c(N3CCCC(Cn4cncn4)C3)n1)CCC2 (centres undefined),-15.31%
13,CN(C)c1cc(C(=O)N2CCCCC2Cn2cccn2)ccn1 (centres undefined),105%
14,CC(=O)N1CCCC1C(=O)NCCOc1cc(C)cc(C)c1 (centres undefined),2.584%
15,CC(C)N(CC1CCCN(Cc2ccon2)C1)C(=O)OC(C)(C)C (centres undefined),-0.3893%
16,O=C(CC1CCCC1)N1CCN(c2ccc(-n3cncn3)nn2)CC1,17.68%
17,Cc1ccc(CNC2(Cc3cc(-c4ccccn4)on3)COC2)o1,-9.349%
18,Cc1ccccc1-c1noc(CN2CC(n3cccn3)C2)n1,17.98%
19,CCN(Cc1ccoc1)C(=O)c1ccncc1O,2.225%
20,Cc1nnc(CN2CCN(C)C3(CCNC(=O)CC3)C2)s1 (centres undefined),-6.186%
21,COc1cc(-c2n[nH]c(CN)n2)cc(OC)c1OC,105.2%
22,CC(C)Nc1ncnc2c1CCN(Cc1ccoc1)CC2,96.99%
23,Cc1ccc(CNC(=O)c2ccc(CNS(C)(=O)=O)o2)cc1F,2.956%
24,CN(C)S(=O)(=O)N1CC[C@]2(C[C@H](Oc3cccnc3)CO2)C1.O=C(O)C(F)(F)F,-11.38%
25,CC(=O)N1CC[C@H](c2nc3cc(C)ccc3o2)C1,-3.722%

row,SMILES,Percent Effect
1,CCCn1nnnc1CN(c1ccc(C)cc1)C(C)C,3.327%
2,Cc1cc(C)nc(N2CCCC(c3cccc(-n4ccnc4)n3)C2)n1 (centres undefined),122.3%
3,COc1ccccc1CC(C)(C)NC(=O)CN(C)C(C)C,3.69%
4,O=S(=O)(c1cccs1)N1CCC(c2nc(-c3cccs3)no2)CC1,1.77%
5,COCCN(C)C[C@@H]1CN(C(=O)c2ccc(OC)c(F)c2)C[C@@H]1CO,94.27%
6,CC1(C)[C@H]2CC=C(CN3CCCn4nc(CCC(=O)O)cc4C3)[C@@H]1C2,1.513%
7,Cc1nc(CN2C[C@@H]3COC[C@]3(COCC(=O)N(C)C)C2)cs1.O=C(O)C(F)(F)F,99.96%
8,O=C(NCCNc1cnccn1)N1CCCC1,0.5946%
9,CCCc1nc(C(C)(C)NC(=O)c2ccnn2C)no1,9.786%
10,Nc1nc2c(c(NCc3ccncc3)n1)CCCC2,-16.82%
11,CN(C)c1cccc(C(=O)Nc2cnn(Cc3ccccn3)c2)c1,-6.173%
12,Cc1cnc2c(S(=O)(=O)NCC3CCN(C4CC4)C3)cccc2c1 (centres undefined),-24.19%
13,O=S(=O)(C1CC1)N1CCOCC2(CN(c3ncccn3)CCO2)C1 (centres undefined),-5.762%
14,Fc1ccc(CCN2CCC(c3nnc(-c4cccnc4)o3)CC2)cc1,-17.22%
15,Cc1cc(C(=O)N2C[C@@H](CN3CCOCC3)C[C@H](CO)C2)nc(C)n1,-2.252%
16,Cl.Cl.Cn1cnc2c(-c3cccnc3)nc(C3CCNCC3)cc21,-57.7%
17,COCC(C)NCc1ccc2[nH]c(C)c(C)c2c1 (centres undefined),5.235%
18,COC(=O)c1cccn1C1CCN(C(=O)c2c(C)noc2C)CC1,105.8%
19,CNC(=O)CCN1CCN(C(C)c2ccc(Cl)cc2)CC1 (centres undefined),7.005%
20,Cc1nc(C)n(CCNC2CCN(c3ncnc4c(C)csc34)CC2)n1,-4.781%
21,CCCN1CCCn2c(nc(CNC(=O)c3nccn3C)cc2=O)C1.O=C(O)C(F)(F)F,-4.018%
22,Clc1ccccc1C1(c2ccnc(CC3CC3)n2)CCNCC1,5.526%
23,Cc1ccc(NCc2ccc(C#N)cc2)c(CN(C)C)c1,-4.346%
24,O=C1CC(NS(=O)(=O)c2ccc(Cl)cc2)CN1 (centres undefined),124.5%
25,Cc1ccoc1C(=O)N1CCO[C@H]2[C@H](OCCN(C)C)CC[C@@H]21.O=C(O)C(F)(F)F,-19.8%

row,SMILES,Percent Effect
1,Cc1cc(C)n2c(CCCNS(=O)(=O)c3cccs3)nnc2n1,99.96%
2,COCCCN(C)[C@@H]1c2ccccc2C2(CCNCC2)[C@H]1O,9.06%
3,COC[C@@]12CCO[C@@H]1CCN(C(=O)C1CCOCC1)C2,4.117%
4,O=C(c1ncccn1)N1C[C@@H]2COC[C@]2(COCc2cccnc2)C1,11.05%
5,Cc1nc(CN2CCC3(C2)CN(C(=O)c2ccc[nH]2)C3)cs1,122.8%
6,COCCNC(=O)c1cc(S(=O)(=O)N2CCCCC2)cs1,0.5112%
7,O=C(c1ccc2c(c1)OCO2)N1CCCC(n2cccn2)C1 (centres undefined),4.266%
8,Cc1cc(C)c2nc(C)cc(C(=O)NCc3csc(N(C)C)n3)c2c1,-46.67%
9,O=C(O)CC1CN(S(=O)(=O)c2cccc(F)c2)c2ccccc21 (centres undefined),-14.9%
10,C[C@@H]1CN(C(=O)c2ccc(C#N)nc2)C[C@@]1(O)C1CC1,-20.15%
11,Cc1csc(N2CCCN(Cc3noc(C)n3)CC2)n1,0.2085%
12,CCn1ccnc1CN1CCC(N(C)Cc2ncc(C)o2)C1 (centres undefined),-2.074%
13,Cc1nc[nH]c1CN1CCN(C(=O)CCC(F)(F)F)[C@H]2CS(=O)(=O)C[C@H]21,0%
14,COc1ccc(F)cc1C(=O)N1CC(c2ccncc2)C1,9.533%
15,OCC1CCCN1c1cc(NCc2cccs2)ncn1 (centres undefined),94.03%
16,Cc1ccc(NC(=O)c2cccc(OCc3nnnn3C)c2)nc1,97.4%
17,Cc1nn(CC(=O)N2CCC(Nc3cccnn3)CC2)c(C)c1Cl,-11.96%
18,COc1ccc(CN2C[C@@H](OCc3csc(C)n3)[C@H]3COC[C@H]32)cc1.O=C(O)C(F)(F)F,-4.618%
19,CCOc1ccccc1CN(CC)Cc1ccc(S(C)(=O)=O)cc1,14.95%
20,CCC(C)NC(=O)c1nn(C)c(NC(=O)c2ccccc2OC)c1F (centres undefined),131.5%
21,O=C(Nc1ccc(F)cc1)C1CNCCN1C(=O)CC1CCCCC1 (centres undefined),-14.62%
22,COC1CC2(CCN(Cc3nccn3C)CC2)C1.O=C(O)C(F)(F)F,5.077%
23,CN(C)c1cc(CNCc2cccc3c2OCCO3)ccn1,-14.59%
24,CNC(=O)CCc1cc(C)nc(C2CCN(c3cnccn3)CC2)c1,163%

# From ChEMBL document CHEMBL3988442, “University of Dundee, Small-Polar-MMV Screening Library” (2021)
